Out of some 65,000 compounds screened, about 2,100 (3.2%) showed an effect of 50% or more. The median lay at about -52%. The entries come from a sample that favours strong results as a whole.
Test system: Plasmodium falciparum
Experiment: Screen against P. falciparum Asexual Blood Stage (ABS), at 5uM
Type: functional, Dd2
Details: tested at 5 uM

Structure (SMILES)	INHIBITION
O=C1CC(CNc2cncc(Cl)n2)c2ccccc2N1 (stereo not given)	66.1%
CN(C)c1cc2c(nn1)CCN(C(=O)C1Cc3ccccc3O1)C2 (stereo not given)	-78.5%
Clc1cc(NCc2ccncc2)nc2[nH]ccc12	64.9%
CCOc1ccccc1C(N)CC(C)C (stereo not given)	33.2%
COc1ccccc1N1CC(NC(=O)c2cc(C(C)C)nn2C)CC1=O (stereo not given)	-102%
CNC(=O)COc1ccccc1CNC1CCc2ncnn2C1 (stereo not given)	-40.5%
CCNC(=O)[C@@H]1C[C@@H](N)CN1Cc1ccc(-c2ccccc2C#N)o1	-71.4%
CC(C)c1nnsc1CNC(=O)C1CCCN(C(=O)N(C)C)C1 (stereo not given)	-18.2%
Cc1nc(CN2CCCC(N(C)Cc3c(C)noc3C)C2)no1 (stereo not given)	58.6%
CC(C)CNc1cc(-c2c[nH]nc2C2CCN(C(=O)C3CC3)C2)ccn1 (stereo not given)	84.6%
Cc1cnn(C2CN(Cc3nnc(-c4ccccc4Cl)o3)C2)c1	11.9%
Cc1ccc(C(=O)N2C[C@H]3CCC[C@@]3(COCC3CCOCC3)C2)o1	-35.2%
CC(NCC1(N(C)C)CCOCC1)c1ccc(SC(F)F)cc1 (stereo not given)	52.35%
Cc1nnc(-c2cccc(N3CCC(NC(C)CC(C)C)CC3)c2)s1 (stereo not given)	-15.1%
Cc1cnc(C(=O)N2CCC3(CC2)CN(c2ccccn2)CCO3)cn1	-79.7%
CN1CCCn2c(nc(CNS(=O)(=O)C3CC3)cc2=O)C1	-41.3%
CN(C)C(CNS(=O)(=O)c1ccc(F)cc1F)c1cccn1C (stereo not given)	31.8%
O=C1NCCCc2[nH]c(Cc3cccc(Cl)c3)nc21	-167%
O=C(c1cccnc1SCc1ccccc1)N1CCOCC1	-36.4%
Cc1cc(CNc2ccccc2Cl)no1	40.4%
CC(C)Cc1noc(CN2CCN(CCO)CC2)n1	0.0946%
CCN(Cc1ccccc1)C(=O)CCN1CC(O)C1	-76.9%
c1ncn(CC2CCCN(Cc3nnc(C4CC4)o3)C2)n1 (stereo not given)	-49%
CCN(CC)S(=O)(=O)N1CC[C@H](c2ccccc2)[C@@H]2[C@H]1CCCCN2C	41.2%
O=C(c1ccncc1)N1CC2(CCNCC2)c2cc(Cl)ccc21	60%
CC(C)Oc1ccc(CNC(=O)CC(F)(F)F)cc1F	-29.4%
CN1C(Cn2cccn2)C[C@@H]2CN(Cc3nccs3)CC[C@@H]21 (stereo not given in full)	-108%
Cc1ncsc1CN1CC[C@H](O)[C@@H](n2cnc3c(N)ncnc32)CC1	-98.6%

Structure (SMILES)	INHIBITION
C[C@@H]1CN(CCC(=O)N(C)Cc2ccccc2)C[C@@]1(O)C1CCC1	20.7%
CC(=O)Nc1nc(C(=O)N2CCCC(n3nc(C)nc3C)C2)cs1 (stereo not given)	-113%
O=C(NCCCn1ccnc1)N1CCCC1c1ccncc1 (stereo not given)	-65.7%
Cc1nc(CN2CCCC(CCc3ccccc3C)C2)c[nH]1 (stereo not given)	14.6%
COc1ccc(CN2CCC(C(N)=O)CC2)cc1SC(F)(F)F	63.5%
O=C1CC(NCc2ncc[nH]2)CN1CCc1cccc(Cl)c1 (stereo not given)	-17.4%
CC(C)CNC(=O)c1nn(C)c(NC(=O)Cc2ccccc2)c1F	-85.1%
c1ccc2c(c1)nnn2CCCNC1CCOC2(CCOCC2)C1 (stereo not given)	-4.37%
Cc1ccc(C(=O)N2CCC(O)(CN3CCc4ccccc4C3)C2)s1 (stereo not given)	-64.4%
Cc1ccc(N2CC3(COCCN(Cc4ccccn4)C3)OCC2=O)s1 (stereo not given)	-89.9%
O=C(N1CCSCC1)C1(O)Cc2ccccc2C1	-41.2%
CCn1nc(C)c(C(=O)N2CCC(Nc3ccc(C)nn3)CC2)c1C	-18.1%
COc1ccccc1CN1C[C@@H]2COC[C@]2(COCc2ccncc2)C1	55.3%
CCn1ccnc1CNCC(c1ccc(C)s1)N1CCOCC1 (stereo not given)	54.1%
c1cnc2c(c1)cc([C@H]1CCCO1)n2CCN1CCCC1	21.4%
O=C(c1cccc(F)c1Cl)N(CCO)CC1CC1	9.7%
NC(=O)Cn1cc(NC(=O)N2CCN(c3ccccc3)CC2)cn1	63.7%
CC(C)(O)CN1CCN(C(=O)c2ccc(Cl)c3cccnc23)CC1	-2.98%
Cc1cc(-c2nn(C)c(Cl)c2CN2CCOCC(O)C2)no1 (stereo not given)	-22.3%
Cc1ccc(N2CCCC(NCc3nc(C)c(C)o3)C2)nn1 (stereo not given)	-26.7%
COc1cc(CNCCn2ccnc2)cc2c1OCO2	-86.4%
FC1(F)CCN(Cc2ccncc2)CC12CCN(c1cccnc1)C2 (stereo not given)	19.1%
COCCN1CCC(NC(=O)Nc2cccc(F)c2)C1 (stereo not given)	-54.6%
c1cnc(NCc2noc3c2CN(CCN2CCCC2)CC3)nc1	-63.3%
Fc1ccc(CNCC2Cn3nncc3CO2)cc1 (stereo not given)	-21.1%
Cc1ccc(Nc2nccc(C3CCN(C(=O)CN)C3)n2)nc1 (stereo not given)	-205%
Cc1ccc(C(=O)Nc2ccccc2F)n1C	-184%
